# Results: the supplement of paper PMC4022240
# ± gives the standard deviation.
# T1: HaloTag-ATRX ADD domain (163-292)
# T1 chain: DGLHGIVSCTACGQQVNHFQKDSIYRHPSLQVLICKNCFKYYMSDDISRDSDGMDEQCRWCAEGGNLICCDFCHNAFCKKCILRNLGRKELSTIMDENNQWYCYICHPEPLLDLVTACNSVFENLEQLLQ
# Columns and labels:
# Assay in all cases: peptide microarray binding signal (635 nm), min-max normalized on array (fraction of array maximum); higher = stronger binding
# [1] = target: T1, HaloTag-ATRX ADD domain (163-292)
# Summary of the method: (§1)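 Arrays carried histone 13-mer peptide–cellulose conjugates printed in triplicate on nitrocellulose alongside a Cy3 tracer. After overnight blocking at 4°C, they were incubated for 1 h at 4°C with biotin-labelled HaloTag reader fusions (10 nM to 1 μM) plus streptavidin-Alexa Fluor 647, or with rabbit histone antibodies (1:10,000 to 1:2,000) plus anti-rabbit Alexa 647. Scanning on an Axon GenePix 4000B used 635 nm for signal and 532 nm for misprints. The binding signal reported is each triplicate's mean spot intensity after per-library min-max scaling.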
# [2] = target: HaloTag-ING2 PHD (mouse Ing2 200-280)
# Summary of the method: as §1
# [3] = target: anti-H3K4me3 antibody ab8580
# Summary of the method: as §1
# [4] = target: anti-H3K9me3 antibody ab8898
# Summary of the method: as §1
# [5] = peptide region: Unmod H2A variant, binder concentration: 50 nM
# [6] = peptide region: Unmod H2A variant, binder concentration: 500 nM
# [7] = peptide region: Unmod H2A variant, binder concentration: 10 nM
# [8] = peptide region: Unmod H2A variant, binder concentration: 100 nM
# [9] = peptide region: Unmod H2A variant, binder concentration: 1:2,000 dilution
# [10] = peptide region: Unmod H2A variant, binder concentration: 1:10,000 dilution
# [11] = peptide region: Unmod H1 variant, binder concentration: 50 nM
# [12] = peptide region: Unmod H1 variant, binder concentration: 500 nM
# [13] = peptide region: Unmod H1 variant, binder concentration: 10 nM
# [14] = peptide region: Unmod H1 variant, binder concentration: 100 nM
# [15] = peptide region: Unmod H1 variant, binder concentration: 1:2,000 dilution
# [16] = peptide region: Unmod H1 variant, binder concentration: 1:10,000 dilution
binder,measurement,setting,value
AGLQFPVGRVHRL [Unmod H2A variant A G L Q F P V G R V H R L],peptide microarray binding signal,[1]; [5],0.0745 ± 0.019
same,peptide microarray binding signal,[1]; [6],0.0998 ± 0.058
same,peptide microarray binding signal,[2]; [7],0.0252 ± 0.0093
same,peptide microarray binding signal,[2]; [8],0.0507 ± 0.015
same,peptide microarray binding signal,[3]; [9],0.00176 ± 0.00047
same,peptide microarray binding signal,[3]; [10],0.00793 ± 0.00092
same,peptide microarray binding signal,[4]; [9],0.00307 ± 0.00038
same,peptide microarray binding signal,[4]; [10],0.00542 ± 0.00044
AKAVKPKAAKPKT [Unmod H1 variant A K A V K P K A A K P K T],peptide microarray binding signal,[1]; [11],0.0116 ± 0.00013
same,peptide microarray binding signal,[1]; [12],0.00791 ± 0.00033
same,peptide microarray binding signal,[2]; [13],0.00304 ± 8.9e-05
same,peptide microarray binding signal,[2]; [14],0.00765 ± 0.00045
same,peptide microarray binding signal,[3]; [15],0.000774 ± 2.8e-05
same,peptide microarray binding signal,[3]; [16],0.00137 ± 1.3e-05
same,peptide microarray binding signal,[4]; [15],0.000453 ± 1.3e-05
same,peptide microarray binding signal,[4]; [16],0.000865 ± 9e-06
KAKSSAKRAGKKK [Unmod H1 variant K A K S S A K R A G K K K],peptide microarray binding signal,[1]; [12],0.016 ± 0.0011
same,peptide microarray binding signal,[2]; [14],0.00369 ± 5.6e-05
same,peptide microarray binding signal,[3]; [15],0.00034 ± 6.1e-06
same,peptide microarray binding signal,[4]; [15],0.000227
KAAKPKKAAAKKK [Unmod H1 variant K A A K P K K A A A K K K],peptide microarray binding signal,[1]; [11],0.00972 ± 0.0014
same,peptide microarray binding signal,[1]; [12],0.00767 ± 0.00046
same,peptide microarray binding signal,[2]; [13],0.0034 ± 6.6e-05
same,peptide microarray binding signal,[2]; [14],0.00673 ± 0.00083
same,peptide microarray binding signal,[3]; [15],0.0007173 ± 6.6e-06
same,peptide microarray binding signal,[3]; [16],0.00143
same,peptide microarray binding signal,[4]; [15],0.000619 ± 2.4e-05
same,peptide microarray binding signal,[4]; [16],0.00156 ± 6.6e-05
KKAPKSPAKAKAV [Unmod H1 variant K K A P K S P A K A K A V],peptide microarray binding signal,[1]; [11],0.00658 ± 0.0021
same,peptide microarray binding signal,[1]; [12],0.00976 ± 0.00041
same,peptide microarray binding signal,[2]; [13],0.00412 ± 0.0002
same,peptide microarray binding signal,[2]; [14],0.00978 ± 0.00048
same,peptide microarray binding signal,[3]; [15],0.000793 ± 4.5e-05
same,peptide microarray binding signal,[3]; [16],0.00154 ± 3.9e-05
same,peptide microarray binding signal,[4]; [15],0.000347 ± 9.2e-06
same,peptide microarray binding signal,[4]; [16],0.00115 ± 2e-05
PKKAKAAKPKKAP [Unmod H1 variant P K K A K A A K P K K A P],peptide microarray binding signal,[1]; [11],0.009 ± 0.00089
same,peptide microarray binding signal,[1]; [12],0.01 ± 0.00062
same,peptide microarray binding signal,[2]; [13],0.00424 ± 0.00016
same,peptide microarray binding signal,[2]; [14],0.00751 ± 0.00063
same,peptide microarray binding signal,[3]; [15],0.0006985 ± 6.5e-06
same,peptide microarray binding signal,[3]; [16],0.00171 ± 3.3e-05
same,peptide microarray binding signal,[4]; [15],0.000589 ± 9.4e-06
same,peptide microarray binding signal,[4]; [16],0.00773 ± 0.0051
RAKAKTRSSRAGL [Unmod H2A variant R A K A K T R S S R A G L],peptide microarray binding signal,[1]; [5],0.0117 ± 0.00045
same,peptide microarray binding signal,[1]; [6],0.0611 ± 0.039
same,peptide microarray binding signal,[2]; [7],0.00531 ± 0.00038
same,peptide microarray binding signal,[2]; [8],0.0242 ± 0.0082
same,peptide microarray binding signal,[3]; [9],0.00328 ± 0.00034
same,peptide microarray binding signal,[3]; [10],0.00165 ± 3.2e-05
same,peptide microarray binding signal,[4]; [9],0.000966 ± 0.00011
same,peptide microarray binding signal,[4]; [10],0.0011 ± 1.1e-05
KPKTAKPKAAKPK [Unmod H1 variant K P K T A K P K A A K P K],peptide microarray binding signal,[1]; [11],0.0113 ± 0.0004
same,peptide microarray binding signal,[1]; [12],0.00857 ± 0.00027
same,peptide microarray binding signal,[2]; [13],0.00292 ± 8.4e-05
same,peptide microarray binding signal,[2]; [14],0.00914 ± 0.00042
same,peptide microarray binding signal,[3]; [15],0.000736
same,peptide microarray binding signal,[3]; [16],0.00143 ± 2.4e-05
same,peptide microarray binding signal,[4]; [15],0.000529 ± 1.8e-05
same,peptide microarray binding signal,[4]; [16],0.0011 ± 1.1e-05
KGNYAERVGAGAP [Unmod H2A variant K G N Y A E R V G A G A P],peptide microarray binding signal,[1]; [5],0.0103 ± 0.00041
same,peptide microarray binding signal,[1]; [6],0.0165 ± 0.00062
same,peptide microarray binding signal,[2]; [7],0.0105 ± 0.0025
same,peptide microarray binding signal,[2]; [8],0.034 ± 0.0024
same,peptide microarray binding signal,[3]; [9],0.00546 ± 0.001
same,peptide microarray binding signal,[3]; [10],0.00171 ± 6.5e-05
same,peptide microarray binding signal,[4]; [9],0.00116 ± 9.3e-05
same,peptide microarray binding signal,[4]; [10],0.00075 ± 2.1e-05
AAGAKKAKSPKKA [Unmod H1 variant A A G A K K A K S P K K A],peptide microarray binding signal,[1]; [11],0.0119 ± 0.00059
same,peptide microarray binding signal,[1]; [12],0.01348 ± 5.3e-05
same,peptide microarray binding signal,[2]; [13],0.003342 ± 1.8e-05
same,peptide microarray binding signal,[2]; [14],0.00999 ± 0.0011
same,peptide microarray binding signal,[3]; [15],0.00068 ± 1.9e-05
same,peptide microarray binding signal,[3]; [16],0.00143 ± 2.4e-05
same,peptide microarray binding signal,[4]; [15],0.0004379 ± 4.2e-06
same,peptide microarray binding signal,[4]; [16],0.00115
